In the library only some 2.9% were active in any assay of this set; here they are far more common.
IP6K1 inh: Primary qHTS assay for small molecule inhibitors of Inositol hexaphosphate kinase 1 (IP6K1); Inositol hexakisphosphate kinase 1 (Homo sapiens), Q92551; IP6K1 kinase, ADP-Glo luminescence, 2 h; hits give low values; activity change, % (series mostly up to about 58 µM); hit rate 0.81% among 140,000; AID 1645851, 2021; in the data active = activity change below about -25%; note: % is set by controls: 0 for no effect and ±100 for the full control effect
Target sequence (Q92551 whole entry, looked up): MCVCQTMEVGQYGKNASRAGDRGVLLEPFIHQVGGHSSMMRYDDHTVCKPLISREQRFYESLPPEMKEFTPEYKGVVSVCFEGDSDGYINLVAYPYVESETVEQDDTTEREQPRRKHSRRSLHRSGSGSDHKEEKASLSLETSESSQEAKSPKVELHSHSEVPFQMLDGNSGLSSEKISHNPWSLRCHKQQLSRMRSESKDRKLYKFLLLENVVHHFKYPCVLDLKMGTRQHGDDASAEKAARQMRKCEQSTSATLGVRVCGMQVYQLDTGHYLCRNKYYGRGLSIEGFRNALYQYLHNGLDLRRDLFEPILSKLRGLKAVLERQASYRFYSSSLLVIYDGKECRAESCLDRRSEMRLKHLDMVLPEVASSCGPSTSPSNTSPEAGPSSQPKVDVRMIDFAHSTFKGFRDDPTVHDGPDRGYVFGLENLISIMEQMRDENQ
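ADP-Glo luminescence measures ADP made by human IP6K1 during a 2 h RT reaction with ATP/IP6 (mix at 1.3 mM/130 uM); top library doses 57.5 and 19.1 uM final.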
KDM5B inhibitor: Primary screen for KDM5B Histone Demethylases FDH-coupled qHTS. Potency, µM (highest dose often 57.7 µM), usual class: inhibitors. hit rate 2.6% among 220,000. Lysine-specific demethylase 5B (Homo sapiens), Q9UGL1. KDM5B demethylase, FDH-coupled NADH fluorescence (FDH is formaldehyde dehydrogenase); note: potency is the fitted concentration of half-maximal effect; 0% is about no effect; nearly all actives have a fitted effect of over 70% in size
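Inhibition is measured as reduced NADH fluorescence generation from FDH coupling to formaldehyde release. Truncated KDM5BΔAP at 200 nM final acts on H3K4me3 peptide (12.5 µM in substrate mix) in pH 7.5 HEPES buffer with Tween-20, 30 min, room temperature.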
SNCA expr inhib: Primary qHTS assay for inhibitors of alpha-synuclein gene (SNCA) expression | HEK-293 SNCA-luciferase knock-in, luminescence, 24 h | Potency, µM (top dose mostly 57.2 µM), without a hit: at the highest dose activity change, negative = inhibition, actives largely listed as inhibitors | hit rate 0.17% among 140,000;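 note: potency is the fitted concentration of half-maximal effect; plate controls were DMSO cells for no effect and cell-free wells for full effect; nearly all actives have a fitted effect of over 45% in size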
SNCA viab count: GF-AFC viability counterscreen for inhibitors of alpha-synuclein gene (SNCA) expression | HEK-293-SNCA-luc viability, GF-AFC fluorescence, 24 h | Potency, µM (top dose mostly 57.1 µM), for inactives: at the highest dose activity change, negative = cytotoxicity, actives largely listed as cytotoxic | hit rate 0.12% among 150,000;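 note: potency is the fitted concentration of half-maximal effect; 0% = DMSO-treated cells and -100% = medium-only wells without cells; nearly all actives have a fitted effect of over 30% in size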
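Cytotoxicity counterscreen: after 24 h compound treatment of genome-edited SNCA-luciferase HEK-293 cells, live-cell protease substrate GF-AFC read by fluorescence after 30 min; activity scaled between DMSO (0%) and medium-only (-100%), curves Hill-fitted.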
The depositor's hits bear a star; i = inactive; ? = inconclusive; / = no result given; [ ] = remark or other dose. Unless noted, calls come from the whole dose curve; as a rule, active = well fitted curve in the direction sought with a large enough effect; inconclusive = small, poorly fitted or top-dose-only effect, or another doubt; inactive = no such curve, though single readings can be large; an effect the other way counts as inactive or inconclusive.

SMILES | IP6K1 inh | KDM5B inhibitor | SNCA expr inhib | SNCA viab count
O=C(NCc1ccc(C(F)(F)F)cc1)C1CCN(Cc2ccccc2-c2ccccc2F)CC1 | 6 | / | / | /
CC(C)CNc1ccc2c(n1)C(C)(C(=O)NC1CCOCC1)CN(Cc1ccccc1)C2 (centres undefined) | -1 | i | -4%[87.6 µM] | -8%[87.6 µM]
c1cc(-c2ccnc3nc(C4CCC4)nn23)ccn1 | -13 | 28µM* | -16% | 4%
Cc1cccc(NC(=O)Nc2ccc(C)n(CC(=O)Nc3ccc(C)c(C)c3)c2=O)c1 | 4 | i | 10% | -27%
Cc1cccc(CNS(=O)(=O)c2csc(C(N)=O)c2)c1 | -8 | i | ? | 10%
Cc1cc(C)c(NC(=O)CN(C)c2nc(CN3CCOCC3)nc3sc(C)c(C)c23)c(C)c1 | / | i | / | /
Cc1ccc(Nc2ccc(S(N)(=O)=O)cc2[N+](=O)[O-])cc1 | / | i | / | /
O=C(Nc1ccc(F)cc1)C1CCCN(Cc2cccc(-c3cccs3)c2)C1 (centres undefined) | 2 | / | / | /
O=C1CO[C@H]2CN(c3ncccn3)C[C@H]2N1Cc1ccccc1 | 3 | 35µM* | ? | -1%[87.6 µM]
CC(C)NC(=O)c1nc(-c2cccc(C(F)(F)F)c2)c2ccccn12 | 31 | ? | -4% | 6%
COc1ccc(Oc2coc3cc(OCC(=O)OCCC(C)C)ccc3c2=O)cc1 | / | i | / | /
N#Cc1cccc(CN2CCC3(CC2)CN(c2ncccn2)CC3CO)c1 (centres undefined) | 18 | 28µM* | -6% | -6%
CN(c1cc(=O)c2ccnc(-c3ccccc3Oc3ccccc3)c2o1)C1CCOCC1 | 16 | i | 33%[87.6 µM] | 2%[87.6 µM]
Cc1ccccc1-c1nccc2c(=O)cc(N3CCOCC3)oc12 | -5 | 35µM* | -3%[87.6 µM] | 6%[87.6 µM]
Cc1cc(C)c(CNC(=O)c2nc(-c3cncnc3)cc3c2ccn3C(C)C)c(=O)[nH]1 | -1 | 32µM* | -7%[87.6 µM] | 1%[87.6 µM]
CC#CCn1cc2c3c(cccc31)[C@H](CC(C)C)N[C@H](C(=O)N1CCN(CCOC)CC1)C2 | 0 | 28µM* | 15% | -22%
N#Cc1cccnc1-c1ccc(C(=O)N2CCC(NC(=O)Nc3ccccc3)CC2)cc1 | -2 | / | 17% | 2%[12.5 µM]
Cc1ccc2c(C(=O)NCc3ccc(Cl)cc3)cnn2c1 | -13 | 35µM* | -6%[87.6 µM] | 6%[87.6 µM]
CN(C)CCNC(=O)c1ccc(-c2ccc(N3CCCCCC3)nc2)cc1 | -6 | 25µM* | 130% | -10%
CN1CCCC2(CCN(C(=O)c3cc(=O)[nH]c4ccc(F)cc34)C2)C1=O (centres undefined) | -14 | 25µM* | ? | 4%
O=C(NCc1nnc2c(-c3nc(C4CC4)no3)cccn12)c1ccc(F)c(F)c1 | 7 | ? | -8% | -8%
CCn1cnnc1CC1CCN(C(=O)c2cnn3c(C)c(Cc4ccccc4Cl)c(C)nc23)CC1 | 13 | 28µM* | 5% | 0%
O=C(O)c1cccc(OCC2CCCO2)c1 (centres undefined) | / | i | / | /
CCc1ccc(-n2nnnc2N2CCN(C(=O)Nc3ccc(C)c(F)c3)CC2)cc1 | -6 | i | -13% | ?
FC(F)(F)c1cc(Nc2cnc3ccc(N4CCOCC4)nn23)ccc1Cl | -17 | 32µM* | -8%[87.6 µM] | 15%[87.6 µM]
SMILES | IP6K1 inh | KDM5B inhibitor | SNCA expr inhib | SNCA viab count
CC(C)NC(=O)c1nc(-c2cccnc2)c2cnccn12 | 3 | 35µM* | 8%[87.6 µM] | -1%[87.6 µM]
COCCN1C(=O)[C@@H]2C[C@@H](CN2Cc2ccccc2)Oc2ccccc21 | 23 | i | -30%[87.6 µM] | 3%[87.6 µM]
COc1cc(-c2cc3c(nc2OC)nc(CC2CC2)n3C)ccn1 | 5 | 40µM* | 120%[87.6 µM] | -4%[87.6 µM]
CC(Cn1cccn1)Nc1ccc(-c2nc(-c3ccccc3F)no2)cn1 (centres undefined) | 3 | 28µM* | 13% | -3%
O=C(NCc1ccco1)c1ccc2c(c1)n(Cc1ccc(F)cc1)c(=O)c1ccnn12 | 35 | 28µM* | ? | ?
O=C1c2cc(N3CCOCC3)nc(-c3ccccc3Oc3ccccc3)c2CN1C1COC1 | 0 | 28µM* | -27% | -26%
CC(=O)Nc1cccc(-c2ccc3c(n2)c(=O)ncn3Cc2ccccc2)c1 | 10 | i | -6%[87.6 µM] | 5%[87.6 µM]
CC(Cc1cnccn1)NC(=O)c1ccc2nc(-c3ccc(F)cc3)cn2c1 (centres undefined) | -4 | ? | 8% | 1%
CCCCn1c(=O)c(C(=O)NCC2CCCCC2)nc2cccnc21 | 15 | / | -26% | -19%
O=C(CCc1ccccc1)N1CCNc2cnc(Nc3cccc(C(F)(F)F)c3)nc2C1 | -6 | 25µM* | -18% | -7%
COc1ccc(-c2noc(CCCC(=O)N3CCCn4nc(-c5ccc(F)cc5)cc4C3)n2)cc1OC | 18 | / | -19% | ?
COc1ccccc1-c1ccc(C(=O)N2CCC(C(=O)N3CCN(Cc4ccccc4)CC3)CC2)cc1 | 9 | / | 13% | 7%[12.5 µM]
O=C(CCc1nc(CSc2n[nH]c(-c3cccc(F)c3)n2)no1)Nc1cccc2ccccc12 | / | i | / | /
COc1ccc(-c2cc(N3CCCC(NC(=O)c4cccc5[nH]ccc45)C3)n[nH]2)cc1 (centres undefined) | 2 | 25µM* | 6% | ?
O=S(=O)(c1cccs1)N1CCCC2(C1)Nc1cccnc1NC2=NC1CCCC1 (centres undefined) | 14 | 11µM* | -7% | -21%
COc1ccccc1-n1nc(-c2c(C)nc3scc(CC(=O)NCc4ccco4)n3c2=O)cc1C | 19 | 28µM* | 0% | -1%
C[S+](=O)([O-])c1cccc(-c2nccc3c(=O)cc(N4CCOCC4)oc23)c1 | -1 | 28µM* | 14%[87.6 µM] | -1%[87.6 µM]
CCOC(=O)c1cnc(SCC(=O)Nc2ccc(Br)cc2C)nc1N | / | i | / | /
Cc1cn2nc(C(=O)NC3CCc4ccccc43)cc2c(N2CCCC2)n1 (centres undefined) | -3 | 14µM* | 8% | 1%
N#CC1CCN(C(=O)C2CCCN(Cc3cccc(-c4ccsc4)c3)C2)CC1 (centres undefined) | -16 | / | / | /
CCOc1ccccc1OCCOc1ccc(Cl)c(CC)c1 | / | i | / | /
O=C1COc2ccc(-c3ccncc3)nc2CN1Cc1ccc(F)cc1 | -9 | 25µM* | -4%[87.6 µM] | 3%[87.6 µM]
c1ccc(CN2CCC[C@H]2c2nc(-c3ccc(N4CCOCC4)nc3)no2)cc1 | 1 | 32µM* | 5%[87.6 µM] | -8%[87.6 µM]
COCCNC(=O)c1nc2nc(-c3ccccc3)c(Cl)cc2n1C | 2 | 40µM* | -20%[87.6 µM] | 3%[87.6 µM]
c1ccc(-c2noc(-c3cncnc3NCC3CCCCC3)n2)cc1 | -7 | 28µM* | 31% | 3%
O=C(NC1CCN(Cc2ccc(-c3ccsc3)cc2)C1)c1ccncc1 (centres undefined) | -4 | / | 14% | -14%
CC(C)NC(=O)NCCNC(=O)c1cccc(-c2ccsc2)c1 | 2 | / | ? | 5%[12.5 µM]

Assay outcomes from PubChem BioAssay.
